Bioassay records deposited in PubChem BioAssay by several laboratories.
tim10-1 inh – growth inhibitors of tim10-1 mutant yeast, primary screen, luminescence, uHTS; S. cerevisiae tim10-1 ts strain growth, BacTiter-Glo, 24 h; inhibition, % at 20 µM; 2.2% of 330,000 active; AID 463190, 2010;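 active means inhibition of at least 40%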;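 further: mutant grown at 25 °C; 0% = DMSO wells with yeast and 100% = wells holding no yeast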
SKKanGAS inh – S. pyogenes SKKanGAS growth inhibitors in kanamycin, primary screen, streptokinase expression inhibitor project, SKKanGAS strain, BacTiter-Glo luminescence; inhibition, % at 7.5 µM; 1.3% of 300,000 active; AID 1662, 2009; 6 h;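 active means mean replicate score, as percent of positive control median, at least 50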;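 further: strain carries kanamycin resistance gene driven by streptokinase promoter and grows in 40 µg/ml kanamycin; loss of luminescence reflects streptokinase promoter inhibition or plain growth inhibition; 0% = median of DMSO wells and 100% = positive control at its reference dose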
tim23-1 inh – growth inhibitors of tim23-1 mutant yeast, primary screen, luminescence, uHTS | inhibition, % at 20 µM | AID 463212, 2010 | 1.3% of 330,000 active | S. cerevisiae tim23-1 growth, BacTiter-Glo luminescence, 24 h;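 active means growth inhibition of the mutant yeast at or above 50%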;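 further: temperature-sensitive mutant grown at 25 °C; plate controls were DMSO-treated mutant yeast for no effect and medium wells lacking yeast for full effect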
NLRP3 yeast inh – NALP3 inflammasome inhibitors in reconstituted yeast, primary screen, luminescence, uHTS; Yeast reconstituted NLRP3/ASC/caspase-1, beta-gal luminescence, 24 h; inhibition, % at 10 µM; 0.39% of 330,000 active;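 active means inhibition of 50% or more; inactive means inhibition below 50%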;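 further: plate controls were induced DMSO wells for no effect and uninduced yeast grown without galactose for full effect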
TIM10 inh – growth inhibitors of isogenic TIM10 control yeast, primary screen, counter-screen for tim10-1 yeast inhibitor project, luminescence, uHTS | S. cerevisiae TIM10 strain growth, BacTiter-Glo luminescence, 24 h | inhibition, % at 10 µM | 1.4% of 330,000 active | AID 463195, 2010;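 active means inhibition of 40% or more at the single tested concentration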;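 further: wild-type TIM10 isogenic control strain grown at permissive 25 °C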
PfHsp90 set2 – growth inhibition of PfHsp90-expressing yeast, primary screen, antimalarial PfHsp90 inhibitor project, S. cerevisiae, BacTiter-Glo luminescence, single point, set 2. BacTiter-Glo ATP, 48 h; yeast lacking PDR1 and PDR3 efflux regulators. inhibition, % at 9.4 µM. 0.32% of 310,000 active;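 active means every replicate shows inhibition above about 80%, whatever the replicate mean, limit read from the data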;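 further: 0% = DMSO neutral controls and 100% = 20 µM radicicol positive controls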
tim10-1 conf – growth inhibitors of tim10-1 mutant yeast, confirmation, single concentration, luminescence, S. cerevisiae; S. cerevisiae tim10-1 ts strain growth, BacTiter-Glo, 24 h; AID 463213, 2010; shares compounds with tim10-1 inh; inhibition, % at 20 µM; 56% of 7,400 active;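 active means inhibition of yeast growth at or above a set limit in either of two repeat tests at 20 µM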;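 further: tim10-1 mutant grown at permissive 25 °C to find synthetic lethal compounds; 0% = DMSO yeast wells and 100% = medium wells without yeast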
tim10 confirm – growth inhibitors of wild-type TIM10 yeast, confirmation, counter-screen for tim10-1 synthetic lethality project, single concentration, luminescence, S. cerevisiae. shares compounds with TIM10 inh. S. cerevisiae tim10 strain growth, BacTiter-Glo luminescence, 24 h. inhibition, % at 10 µM. 63% of 4,600 active;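 active means inhibition of yeast growth at or above a set limit in either of two replicates at 10 µM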;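 further: this counterscreen used the strain with wild-type TIM10; 0% = yeast with DMSO and 100% = medium wells lacking yeast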
Active calls of the source: *; nt = not tested or not shown. A selection: hits, their analogues and other compounds. The true share with any hit is near 4.6%.

SMILES	tim10-1 inh	SKKanGAS inh	tim23-1 inh	NLRP3 yeast inh	TIM10 inh	PfHsp90 set2	tim10-1 conf	tim10 confirm
C/C(CC(=O)Nc1ccc2c(c1)OCCO2)=N\NC(=O)COc1ccc(Cl)c(C)c1	6	2	12	2	10	-13	nt	nt
CC(=O)Nc1ccc(C(=O)OCc2ccc(Cl)c(Cl)c2)cc1	50*	-18	23	15	42*	9	32*	-30
Cc1ccc(S(=O)(=O)N2CCc3ccccc3C2CC(=O)O)cc1 (configuration not stated)	-2	-8	14	-4	-9	17	nt	nt
COCC(C)n1c(C)cc(C(=O)COC(=O)C2=NN(c3ccccc3)C(=O)CC2)c1C (configuration not stated)	27	-2	23	5	19	nt	nt	nt
CC(C)Cc1nc2oc3c(N4CCN(CCO)CC4)ncnc3c2c2c1CCCC2	52*	-1	33	4	44*	-25	37*	20
O=C(CS(=O)(=O)c1cn(CC(=O)N2CCOCC2)c2ccccc12)Nc1ccccc1F	5	0	13	3	0	6	nt	nt
CCCCOc1cccc(C(=O)Nc2ccc(S(=O)(=O)Nc3nnc(CC)s3)cc2)c1	7	29	13	15	-3	-12	nt	nt
Cc1ccc(S(=O)(=O)ON2C(=O)c3ccccc3C2=O)c(C)c1	nt	nt	nt	nt	nt	11	nt	nt
CCn1c(/C=C/c2ccccc2Cl)nc2ccccc2c1=O	32	6	27	11	11	-28	nt	nt
Cc1ccc2nc(/C(C#N)=C\c3ccc(N4CCOCC4)o3)[nH]c2c1	-11	9	23	17	15	5	nt	nt
Cc1ccnc(NC(=O)c2ccc([N+](=O)[O-])s2)c1	75*	5	34	3	69*	0	72*	80*
CCc1ccc(-c2cc(C)no2)cc1S(=O)(=O)N1CCOc2ccccc21	29	17	30	12	-13	-25	nt	nt
O=C(Nc1nc2ccc(Cl)cc2s1)C1CC1	41*	0	33	-11	46*	-18	43*	46*
Cc1cccc(Oc2cc(NC(=O)c3ccccc3)cc([N+](=O)[O-])c2)c1	44*	35	31	20	53*	18	36*	2
Cc1ccc(COc2ccccc2C(=S)N2CCCC2)cc1	40*	11	27	18	42*	-24	24	23
CCOc1ccc(/C=C2\SC(N3CCc4ccccc4C3)=NC2=O)cc1	47*	18	28	11	54*	-44	35*	19
CCn1c(C)nc2cc(C(=O)NNC(=S)Nc3ccc(OC)cc3)ccc21	4	-7	-8	-1	3	-27	nt	nt
Cc1cccc2cccnc12	-15	nt	-7	7	-5	13	nt	nt
COc1ccc(/C=N/NC(=O)c2ccc(O)cc2O)cc1CSc1ccccn1	19	-2	12	-4	7	-5	nt	nt
O=C(CN1CCN(S(=O)(=O)N2CCCCC2)CC1)Nc1ccc(Cl)c(Cl)c1	17	-5	27	16	14	5	nt	nt
CC(C)NC(=S)N/N=C/c1ccc(C(C)(C)C)cc1	41*	-8	37	-15	44*	-49	8	45*
CCc1ccc(C(=O)NNC(=O)[C@H](C)NC(=O)c2ccco2)cc1	-12	nt	-8	0	0	nt	nt	nt
CCCc1nc2oc3cc(OC)ccc3c(=O)c2c(=O)n1Cc1ccco1	22	17	0	-1	-17	-38	nt	nt
COc1ccc(OC)c(C2=NOC(C(=O)NCc3cccs3)C2)c1 (configuration not stated)	15	-9	10	19	-5	3	nt	nt
Cc1ccc(-c2nnn(C/C(N)=N/O)n2)cc1	1	-2	15	10	25	-3	nt	nt
SMILES	tim10-1 inh	SKKanGAS inh	tim23-1 inh	NLRP3 yeast inh	TIM10 inh	PfHsp90 set2	tim10-1 conf	tim10 confirm
Cc1cc(C)c(C(=O)/C=C/C=C/c2ccccc2)c(=O)[nH]1	27	28	21	12	30	33	nt	nt
COc1ccccc1/C=c1\sc2nc(-c3ccccc3OC)nn2c1=O	49*	nt	47	15	50*	-2	54*	24
CCCCN(C)C(=O)Cn1ncc2c3ccccc3n(CCC)c2c1=O	20	5	35	1	18	0	nt	nt
COP(=O)(CC(=O)c1ccccc1)CC(=O)c1ccccc1	-3	-5	0	13	3	-15	nt	nt
Cc1nc2ccccn2c1C(=O)/C=C/c1cccc([N+](=O)[O-])c1	50*	7	38	22	52*	-55	44*	54*
Cc1ccc(S(=O)(=O)N(Cc2ccccc2)c2ccccc2C(=O)Nc2ccccc2C(=O)NCc2ccco2)cc1	26	10	32	0	11	-7	nt	nt
Cc1cc(C)c(S(=O)(=O)ON2C(=O)c3ccccc3C2=O)cc1C	71*	23	14	26	45*	3	60*	74*
Cc1cccc(/C=C/C(=O)c2ccc(NC3=NCCCS3)cc2)c1	54*	nt	1	28	66*	-9	50*	59*
Clc1ccc(CN2CCc3c([nH]c4ccccc34)C2)cc1Cl	75*	19	42	19	41*	-16	75*	58*
Cc1cc(C)c2c(-n3cccc3)c(C(=O)NNS(=O)(=O)c3ccc(Br)cc3)sc2n1	41*	59*	49	-1	41*	nt	44*	21
Cc1scc(-c2n[nH]c(=S)n2C(C)c2ccccc2)c1C (configuration not stated)	42*	4	37	31	43*	-8	29	10
Cc1[nH]n(C(N)=S)c(=O)c1N=Nc1ccc2ccccc2c1	nt	25	nt	nt	nt	-14	nt	nt
Cc1ccsc1/C=N/NC(=S)NCCc1ccccc1	54*	-15	18	3	41*	-7	-17	44*
COc1ccc(-c2nc(-c3ccccc3)nc(N3CCN(C)CC3)c2C#N)cc1	45*	13	50	33	53*	-11	22	26
C=CCN(C(=O)CC(NC(C)=O)c1ccccc1)c1nc(-c2ccc(S(C)(=O)=O)cc2)cs1 (configuration not stated)	-15	17	5	5	14	-1	nt	nt
O=C(O)c1ccccc1Nc1cc(Cl)c2nonc2c1[N+](=O)[O-]	2	7	12	26	-9	-8	nt	nt
